Hit rate of the full screen: of about 220,000 compounds, about 8,200 (3.7%) were called active. The sample holds actives, similar compounds and a random draw of the others, so the mix is not that of the screen.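 The calls were made as follows: active = compounds that reduced the stress-induced luciferase reporter signal by more than about 70% of percent inhibition (limit read from the data); inactive = the rest.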

This note sets out measurements from PubChem BioAssay AID2732 (Emory University Molecular Libraries Screening Center, 2010).

This assay in a line: inhibitors of CHOP promoter induction, primary screen, cell-based, unfolded protein response, luciferase reporter (AID 2732).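 Also: 0% = tunicamycin plus vehicle and 100% = wells without tunicamycin.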 The following applies: CHO-K1 CHOP-promoter luciferase, tunicamycin-induced, 15-18 h; at 10 µM; hits give high values. On the technique in general: In a reporter assay the amount or activity of a reporter protein is the signal.
By inhibition is commonly meant the relative decrease from the control value, in per cent. Consider `O=C(c1cc(-c2ccc(O)cc2)on1)N1CCCc2ccccc21`, for which the inhibition was 40.4% (inactive).

Take `Cc1ccc(NC(=O)COC(=O)CCc2nc3ccccc3n2-c2ccccc2)c(C)c1`: the inhibition is 2.62% (inactive). In the case of `COc1ccc(/C=C2/S/C(=N/N=C3\CC4CCC3(C)C4(C)C)NC2=O)cc1` (stereo unspecified), the inhibition was 88.5% (active). `CCNC(=S)N1CCN(c2ncccn2)CC1`: the inhibition is 6.67% (inactive). Consider `CC1=NNC(=O)C1CC(=O)N/N=C/c1ccncc1` (stereo unspecified), for which the inhibition is 9.24% (inactive). `CCOC(=O)C1CCN(C(=O)Nc2cccc(OC)c2)CC1`: the inhibition is 6.27% (inactive). As to `COc1cc2c(cc1/C=C1/NC(=O)N(c3ccccc3)C1=O)OCO2`, the inhibition was -2.61% (inactive). Take `COc1cc(/C=C(\C#N)c2nc3c(s2)CC(C)CC3)ccc1O` (stereo unspecified): the inhibition was 93.6% (active). For the compound `CCc1ccnc(NS(=O)(=O)c2ccc3c(c2)OCCO3)c1`, the inhibition was 16.7% (inactive). As to `O=C(C(Cl)Cl)N1CCN(c2ccccn2)CC1`, the inhibition is 23.1% (inactive). `Nc1nc(SCCOc2ccccc2)n[nH]1`: the inhibition was -32% (inactive). Take `O=C(CSc1nnc(SCc2ccc(F)cc2)s1)Nc1ccc(C(=O)O)cc1`: the inhibition was -8.93% (inactive). Turning to `O=C(NCc1cccnc1)c1ccc(CS(=O)(=O)c2ccc(Br)cc2)o1`, the inhibition was 61.7% (inactive). For `O=C(O)CC1=C(Nc2ccccc2)C(=O)N(c2ccccc2)C1c1ccc(Cl)cc1` (stereo unspecified), the inhibition is 8.1% (inactive). With `O=C(Cn1cnc2cc([N+](=O)[O-])ccc2c1=O)NC(=O)NCc1ccccc1`, the inhibition was -6.05% (inactive).

Regarding `O=C(NNc1ccccc1Cl)C(O)(c1cccc(C(F)(F)F)c1)c1cccc(C(F)(F)F)c1`, the inhibition was 100% (active). For the compound `Cc1cc(C)cc(N(CC(=O)NCC2CCCO2)S(=O)(=O)c2c(C)noc2C)c1` (stereo unspecified), the inhibition is 23.4% (inactive).

Regarding `COc1ccccc1OCC(=O)O/N=C(\N)c1ccccn1`, the inhibition was -9.1% (inactive). Turning to `Cc1ccc(NC(=O)c2sc3nc(N)c(C#N)cc3c2N)cc1`, the inhibition was -25.7% (inactive). Consider `Nc1nc(Sc2ncccc2[N+](=O)[O-])n[nH]1`, for which the inhibition was -14.3% (inactive). In the case of `O=c1c2ccccc2c(-c2ccc(Br)cc2)nn1Cc1ccccc1`, the inhibition is 36.9% (inactive). Regarding `O=S(=O)(/N=C(/Nc1ccccn1)c1ccccc1)c1ccc(Cl)cc1`, the inhibition is 8.33% (inactive). As to `Oc1ccc2ccccc2c1N=Nc1nccs1`, the inhibition was -57.9% (inactive). Take `CC1CCN(C(=O)c2ccc(CSc3ccc(Cl)cc3)cc2)CC1`: the inhibition is 80.3% (active). For `FC(F)(F)c1nc(-c2ccccc2)ncc1-c1nnnn1-c1ccccc1`, the inhibition is 49.3% (inactive). Turning to `CCN(CC)C(=O)CN(c1cccc([N+](=O)[O-])c1)S(=O)(=O)c1ccccc1`, the inhibition is 0.69% (inactive). Next, `CCOc1ccc(NS(=O)(=O)c2ccc(C)c(C(N)=O)c2)cc1`: 16.6% (inactive); `O=C1CCCCC1C(=O)c1ccccc1` (stereo unspecified): 8.57% (inactive); `NC(N)=N/N=C/c1ccc(OCc2ccc(Cl)cc2Cl)cc1`: 108% (active). Turning to `Cc1ccc(C(=O)N2CCN(C3CCCCC3)CC2)s1`, the inhibition is 12.7% (inactive).

For the compound `Cc1ccc(-c2noc(CSc3nnc(-c4ccncc4)n3-c3ccc(F)cc3)n2)cc1`, the inhibition was 35.3% (inactive).

As for `NC(N)=Nc1nc2ccc(Br)cc2c(=O)[nH]1`, the inhibition was 74.1% (active). Consider `CC1CCc2sc(C(=O)N/N=C/C3CCCCC3)cc2C1` (stereo unspecified), for which the inhibition was 71.4% (active). Consider `CCOC(=O)c1ccc(N=C2SC(C(=O)NC)CC(=O)N2CCc2ccccc2)cc1` (stereo unspecified), for which the inhibition is -10.9% (inactive).

`CC(NS(=O)(=O)c1ccccc1)c1n[nH]c(=S)n1-c1ccccc1` (stereo unspecified): the inhibition was 19.4% (inactive). Under `O=C(NNC(=S)Nc1ccc(F)cc1)[C@H]1C[C@@H]1c1ccccc1` stands 5.39% (inactive).

On to `CCCCC(=O)Nc1ccc(C(=O)Nc2cc(C(F)(F)F)ccc2Cl)cc1`, for which the inhibition was 94.3% (active). As to `CCn1c(CNC(=O)c2ccco2)nnc1SCC(=O)Nc1cccc(F)c1`, the inhibition is -0.15% (inactive).

As for `O=C(c1ccco1)N1CCN(CCOc2ccccc2)CC1`, the inhibition is 1.67% (inactive). Under `COc1cccc(C(=O)Nc2nc3ccc(S(C)(=O)=O)cc3s2)c1` stands 8.18% (inactive). Take `Cc1ccc(NC(=O)/C(=C/c2ccc([N+](=O)[O-])cc2)NC(=O)c2ccccc2)cc1`: the inhibition is 104% (active). For the compound `CC(C)(C)c1cc(P(=O)(c2ccccc2)c2ccccc2)ccc1O`, the inhibition is 9.08% (inactive). Next, `O=C1C=C(c2ccc(Cl)cc2)C(=O)N1Nc1ccccc1`: 108% (active). `CCOC(=O)C1CCCN(C(=O)CN(c2ccc(OC)cc2)S(=O)(=O)c2c(C)noc2C)C1` (stereo unspecified): the inhibition is 10.8% (inactive). Take `Cc1ccc(S(=O)(=O)NC(=O)N2CCCN(Cc3ccc(F)cc3)CC2)cc1`: the inhibition was 9.07% (inactive). Next, `Cc1cccc(OP(=O)(Nc2c(C)n(C)n(-c3ccccc3)c2=O)Oc2cccc(C)c2)c1`: 71.4% (active); `Cc1cc(NC(=O)CSc2nc3ccccc3n2CC(C)C)no1`: -2.4% (inactive). For the compound `O=C(Cc1c(F)cccc1Cl)Nc1ncc([N+](=O)[O-])s1`, the inhibition is 9.25% (inactive). `CC1(C)C=C2[C@H]3CC[C@@H]4[C@@]5(C)CCC(=O)C(C)(C)[C@@H]5CC[C@@]4(C)[C@]3(C)CC[C@@]2(C(=O)O)CC1`: the inhibition was 95% (active). Next, `COCCCNC(=O)C1CCN(c2ccc(N3CCOCC3)nn2)CC1`: -10.8% (inactive); `CCC(C(=O)OCC(=O)Nc1c(Cl)cc(Cl)cc1Cl)c1ccccc1` (stereo unspecified): 48.2% (inactive). `COc1cc(C(F)(F)F)nc2c(Br)c(C(C)(C)C)nn12`: the inhibition was 15% (inactive). With `Cc1ccc(-c2csc(NC(=O)c3cccs3)n2)cc1`, the inhibition was 78.4% (active). `CCOC(=O)c1c(C)oc(C)c(C(=O)OCC)c1=O`: the inhibition was 1.84% (inactive). As to `CCC(CC)C(=O)N1CC(=O)Nc2ccc(Br)cc2C1c1ccccc1` (stereo unspecified), the inhibition is 81.3% (active). In the case of `O=C(CCl)N(Cc1cccc([N+](=O)[O-])c1)c1cccc(Cl)c1`, the inhibition is 105% (active). As for `O=C(C1=C(O)C(=O)N(CCOCCO)C1c1ccccn1)c1cccs1` (stereo unspecified), the inhibition was 8.68% (inactive). For the compound `O=C(NCC1COc2ccccc2O1)C1(c2ccccc2)CCCC1` (stereo unspecified), the inhibition was 17.7% (inactive). Under `C=CCNC(=O)c1sc(SC)cc1-c1ccc(Cl)cc1` stands 72.1% (active); under `CCc1ccc(NC(=O)N[C@H](C(=O)O)C(C)CC)cc1` (stereo partly specified), -4.67% (inactive).

For the compound `Clc1ccc(-c2cc(-c3ccccn3)on2)c(Cl)c1`, the inhibition is 63.3% (inactive). Take `COc1ccc(-c2cc(C(F)(F)F)nc(S(C)(=O)=O)n2)cc1OC`: the inhibition is 109% (active).

On to `COc1ccc(COCC(O)CN2CCC(C(N)=O)CC2)cc1` (stereo unspecified), for which the inhibition was -5.79% (inactive). With `CCOC(=O)C1=NN(c2ccc(Cl)cc2)/C(=C/C2=NCCc3cc(OC)c(OC)cc32)S1`, the inhibition was -5.16% (inactive). As to `CCn1c2ccccc2c2cc(CC(N)=O)ccc21`, the inhibition is 17.4% (inactive). As to `CC(C)(C)c1nnc(NC(=O)C2c3ccccc3Oc3ccccc32)s1`, the inhibition was 45.8% (inactive). For the compound `CCCCNc1nc2c(c(=O)n(C)c(=O)n2C)n1Cc1cccc(OC)c1`, the inhibition was 17.1% (inactive). Under `Cc1cc(C)nc(S/C=C/C(=O)c2ccccc2)n1` stands 24.8% (inactive); under `O=C(CNc1ccc(F)cc1F)NC(=O)NCc1ccco1`, 10.8% (inactive); under `COc1ccc(-c2ccc(OC(=O)NC3CCS(=O)(=O)C3)cc2)cc1` (stereo unspecified), 20.4% (inactive). As for `Cc1ccc(NNC(=O)c2cccs2)cc1Cl`, the inhibition is -7.82% (inactive). Take `O=C(Nc1ccc2oc(-c3ccc4ccccc4c3)nc2c1)c1cccs1`: the inhibition is -26.2% (inactive). As for `COc1ccc(C(=O)N/N=C2\CCS(=O)(=O)c3ccc(F)cc32)cc1OC`, the inhibition was -0.83% (inactive). As to `C=CCNC(=O)CSc1nc2scc(-c3ccco3)c2c(=O)n1CC=C`, the inhibition was -19.4% (inactive). Turning to `Cc1ccc(/C=N/NC(=O)COc2ccccc2-c2ccccc2)cc1`, the inhibition was 90.4% (active). `Cc1ccc(C(=O)NNC2=Nc3cc([N+](=O)[O-])ccc3OC2)cc1`: the inhibition is -15.9% (inactive). Take `COc1ccc([N+](=O)[O-])cc1N(CC(O)CN(CC(C)C)CC(C)C)S(=O)(=O)c1ccc(C)cc1` (stereo unspecified): the inhibition was 9.51% (inactive).

As to `CC(Oc1ccc(Cl)cc1)C(=O)OCC(=O)Nc1ncc(Cl)cc1Cl` (stereo unspecified), the inhibition was 2.69% (inactive).

`O=C(CSc1nc2ccccc2o1)N/N=C/c1ccccc1C(=O)O`: the inhibition was -2.6% (inactive). Under `COc1ccccc1Cn1c(CO)nc2ccccc21` stands 6.99% (inactive). Consider `CCOC(=O)CN/C=C(\C#N)c1ccc(F)cc1`, for which the inhibition is -6.58% (inactive). Regarding `CCN(CC)C(=O)CC(c1ccc2c(c1)OCO2)c1c(OC)cc(OC)c2c(-c3ccccc3)cc(=O)oc12` (stereo unspecified), the inhibition was 9.26% (inactive). `C/C(=N\NC(=S)Nc1ccc(C)cc1)c1cc2ccccc2o1`: the inhibition is -20.3% (inactive). `COc1cc(OC)c2ccc(=O)oc2c1C(CCN1CCN(c2ccccc2)CC1)c1ccc2c(c1)OCO2` (stereo unspecified): the inhibition was 6.77% (inactive). Regarding `Cc1cc(N)n(-c2ccc(S(=O)(=O)N3CCCC3)cc2[N+](=O)[O-])n1`, the inhibition was 7.68% (inactive). On to `Cn1c(=O)oc2cc(S(=O)(=O)N3CCC(C(=O)Nc4ccc(OC(F)(F)F)cc4)CC3)ccc21`, for which the inhibition is 12% (inactive). Under `Cc1ccc(NC(=O)CSc2nnc(COc3ccccc3C)o2)cc1` stands 39.4% (inactive); under `O=C(Nc1ccccc1Cl)/C(Cl)=C(\Cl)S(=O)c1ccccc1` (stereo unspecified), 108% (active); under `CC1=C(C)CC2C(=O)N(c3cccc4ccccc34)C(=O)C2C1` (stereo unspecified), 19.9% (inactive).

`O=C(NCc1ccc2c(c1)OCO2)c1sccc1Br`: the inhibition was 8.42% (inactive). Regarding `Cc1ccccc1NC(=O)CNc1ccccc1N1CCCCC1`, the inhibition was 89.1% (active). Turning to `CCOC(=O)C1=C(CSc2nccn2C)NC(=O)NC1c1ccc(OC)cc1` (stereo unspecified), the inhibition is 34.2% (inactive). Take `CCCCN1C(=O)/C(=C2/C=CC=CN2C)SC1=S`: the inhibition was -3.04% (inactive). For `Cc1nc2cc(NC(=O)Nc3cccc(F)c3)ccc2n1C`, the inhibition is -0.84% (inactive). Consider `C/C(Cc1ccccc1)=N\NC(=O)CNC(=O)c1ccc2c(c1)OCCO2`, for which the inhibition was 14.9% (inactive). With `Cc1cccc(-[n+]2c(-c3cccc(Br)c3)[nH]c3nc4ccccc4nc32)c1`, the inhibition was 18.3% (inactive).
